From PubChem BioAssay
PostGolgi yeast – growth inhibition of a yeast mutant, post-Golgi transport screen; post-Golgi transport phenotypic cell assay; inhibition, % at 10 µM; 98,000 tested, 0.9% active;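 note: yeast cells grown in 1536-well plates; yeast grown about 18 h at 30C before absorbance read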
PostGolgi ctrl – growth of the yeast control strain, post-Golgi counter-screen | efflux-deficient yeast background strain, growth absorbance A615, 16 h | AID 738 | inhibition, % at 10 µM | 98,000 tested, 5% active
PTK2B oligo ant – Pyk2 (human) oligomerization antagonism; z-score (the deposit names both 25 µM and 10 µM); Q14289; Q293 cells, Pyk2 FERM NanoBiT luminescence; active compounds read low; 99,000 tested, 0.83% active;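 active = Z-score of -3 or lower, scaled per plate to the spread of control and sample wells; inactive = z-score above -3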;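 note: negative z-score means lost luminescence so less FERM oligomerization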
Cav32 inh – inhibitors of human Cav3.2 T-type calcium channel | B-score at 10 µM | Cav3.2-expressing cells, Fluo-4 calcium fluorescence FDSS; active compounds read low | O95180 | 100,000 tested, 4% active;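 active = single-dose well whose peak fluorescence ratio is a statistical outlier from its plate by either plate-standardised score or position-corrected B-score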
* marks the source's active call; other numbers are inactive results; x = no result shown. Shown are actives, neighbours in structure and some others; about 8% of the full set was active somewhere. Cut-off read from the data, not from the text of the source, unless noted: active = inhibition above about 30%; inactive = the rest.

SMILES	PostGolgi yeast	PostGolgi ctrl	PTK2B oligo ant	Cav32 inh
CCOc1ccccc1NC1=C(Cl)C(=O)N(Cc2ccccc2)C1=O	12	33*	-2.7	-1.9
O=S(=O)(c1ccc(F)cc1)N1CCN(c2nc(-c3ccc(F)cc3)cs2)CC1	-2	37*	-0.94	0.15
C/C(CC(=O)Nc1ccc(Cl)c(Cl)c1)=N\NC(N)=S	-4	-4	0.66	-1.1
CCC(CCC(=O)Nc1ccn(-c2ccccc2)n1)C(=O)O (configuration not stated)	3	11	-0.17	0.00051
FC(F)(F)c1ccc(Oc2ccc3c(C(F)(F)F)cc(C(F)(F)F)nc3n2)cc1	-2	14	0.38	-0.51
CCOc1c(CNCCNC(=O)c2nonc2N)cccc1OC	0	13	-0.51	0.18
CC(/C=N/NC(=O)c1ccc(Br)cc1)=C\c1ccccc1	-8	-4	-0.27	-0.012
CC(=O)Nc1cccc(-c2csc(Nc3ccccn3)n2)c1	-15	12	-1.3	-1.9
CC(NC(=O)CN1C(=O)NC(Cc2ccccc2)(Cc2ccccc2)C1=O)C12CC3CC(CC(C3)C1)C2 (configuration not stated)	-7	10	-1.2	-5.2*
CCOC(=O)Cc1csc(NC(=S)NC(=O)c2ccc(F)cc2)n1	4	41*	1.5	x
Cc1ccc(C(=O)c2coc3c2C(=O)C(=O)c2ccccc2-3)cc1	81*	70*	-2.4	-2.9
O=C(CN(Cc1ccco1)C(=O)c1cccc(Cl)c1)Nc1c(Cl)cc(Cl)cc1Cl	-2	15	-1.9	-4.5*
O/N=C/c1cc(Br)ccc1OCc1ccc(F)cc1	x	x	-1.9	-4.6*
CSc1nc2nccc(-c3ccc(Cl)cc3)n2n1	-1	40*	0.27	0.32
COC(=O)C1=C(C)N(CCCCCC(=O)O)C(=O)NC1c1ccccc1 (configuration not stated)	x	x	x	0.34
CCn1ncc(C2=NOC(C(=O)NCc3ccc(Cl)cc3)C2)c1C (configuration not stated)	-1	-2	1.6	x
CC(C)CCNC(=O)CN(C(=O)Cn1nnc(-c2ccccc2F)n1)c1cccc2c1CCCC2	0	11	-1	-8*
Cc1ccc(-c2ccc(/C=N/NC(=O)CN3CCCC3)o2)cc1Cl	1	19	-0.11	0.78
C/C(CCc1ccc2c(c1)OCO2)=N\N=C(/N)SC1CC(=O)N(c2ccccc2F)C1=O (configuration not stated)	3	-1	0.7	-5.9*
Clc1cccc(Cc2nn[nH]n2)c1	x	x	x	-0.018
Cc1nc2ccccc2n1CC(=O)OCC(=O)NCCc1ccccc1	4	3	0.11	0.64
O=C1CC(c2ccccc2)n2nc(NS(=O)(=O)c3ccccc3)nc2N1 (configuration not stated)	25	-4	0.37	-1.1
Cc1nc(-c2cccc(S(=O)(=O)N3CC(C)OC(C)C3)c2)cs1 (configuration not stated)	-3	3	-1.4	0.24
COc1ccc(-c2cnc(SCC(=O)Nc3nc(C(C)(C)C)cs3)n2Cc2ccco2)cc1	x	x	0.59	-5.7*
Cc1ccc(SCCNC(=S)Nc2ccccc2)cc1	-3	17	-0.22	-6.1*
SMILES	PostGolgi yeast	PostGolgi ctrl	PTK2B oligo ant	Cav32 inh
O=C(CCCCn1c(=O)c2ccccc2n(CC(=O)Nc2ccccc2)c1=O)NCc1ccco1	4	-4	-1.1	x
CC(C)(C)C1CCC2(CC1)C(C#N)=C(SCC(=O)Nc1ccccc1)NC(=O)C2C#N (configuration not stated)	-3	18	-1.4	-6.7*
CCOC(=O)c1cnc(SCc2ccc(C(C)(C)C)cc2)nc1N	-7	2	-0.77	-7.2*
COc1cccc(NC(=O)CN2CCN(c3ccccc3F)CC2)c1	-8	32*	0.35	x
CCn1c(SCC(=O)OC(C)C)nnc1-c1cccc(Cl)c1	1	8	0.57	-0.94
O=C(NC(CO)c1ccccc1)c1ccco1 (configuration not stated)	-5	-12	-0.22	0.11
Fc1cccc(Cl)c1Cn1nnc(-c2ccc(N3CCOCC3)cc2)n1	-1	13	-0.12	-0.11
CC(C)C[C@H](NC(=O)OC(C)(C)C)C(=O)N/N=C/c1ccc2nccnc2c1	5	-1	3.6	0.48
COc1ccc(C2C(Oc3ccccc3C)C(=O)N2Cc2ccc(F)cc2)cc1OC (configuration not stated)	-6	10	0.51	-4.7*
C/C=C(/C(=C/C)c1ccc(O)cc1)c1ccc(O)cc1	x	x	x	-1.8
